These results are taken from PMC7862700, “An all-to-all approach to the identification of sequence-specific readers for epigenetic DNA modifications on cytosine”.

Experiment in all cases: DAPPL (digital affinity profiling via proximity ligation, sequencing); 10 mM Tris-HCl pH 7.5, 50 mM NaCl, 1 mM DTT, 4% glycerol, room temperature, 30 min; GST-TFs on glutathione beads, 16-mer random dsDNA library, 0.1% formaldehyde crosslink after washing; high values mean tight binding
Experiment [1] has as its target T1, FEV (Homo sapiens, UniProt Q99581 1-238).
T1 sequence: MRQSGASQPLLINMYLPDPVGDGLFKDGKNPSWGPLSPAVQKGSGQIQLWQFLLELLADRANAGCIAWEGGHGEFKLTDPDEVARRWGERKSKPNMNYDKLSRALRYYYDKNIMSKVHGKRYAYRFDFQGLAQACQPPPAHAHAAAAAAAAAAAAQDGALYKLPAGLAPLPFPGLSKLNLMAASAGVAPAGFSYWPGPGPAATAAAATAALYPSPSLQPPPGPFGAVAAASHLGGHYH
Particulars: protein: recombinant; tags: N-terminal GST; dsDNA, one strand shown. In a few lines: (§1)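 Binding signal is defined as a hexamer's read frequency for one factor over its frequency for the tag-only sample. To obtain reads, GST-fused human transcription factors were expressed in yeast, captured on glutathione beads, barcoded with DNA and pooled with that sample. Pools met 200 nmole of a 16-mer random double-stranded DNA library in Tris/NaCl/DTT/glycerol buffer for 30 min at room temperature before washing, 0.1% formaldehyde crosslinking, proximity ligation (BsaI/T4 ligase, 1 h, 37 °C), PCR and Illumina NextSeq500 sequencing.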

Experiment [2] deals with ETV5 (Homo sapiens, UniProt P41161 1-510). To be noted: protein: recombinant; tags: N-terminal GST; dsDNA, one strand shown. The method in brief:
as §1

The target of experiment [3] is HSF1 (Homo sapiens, UniProt Q00613 1-529). To be noted: protein: recombinant; tags: N-terminal GST; chain copies: 3; dsDNA, one strand shown. The method in brief: as §1
Sequence of HSF1 (Q00613 whole entry): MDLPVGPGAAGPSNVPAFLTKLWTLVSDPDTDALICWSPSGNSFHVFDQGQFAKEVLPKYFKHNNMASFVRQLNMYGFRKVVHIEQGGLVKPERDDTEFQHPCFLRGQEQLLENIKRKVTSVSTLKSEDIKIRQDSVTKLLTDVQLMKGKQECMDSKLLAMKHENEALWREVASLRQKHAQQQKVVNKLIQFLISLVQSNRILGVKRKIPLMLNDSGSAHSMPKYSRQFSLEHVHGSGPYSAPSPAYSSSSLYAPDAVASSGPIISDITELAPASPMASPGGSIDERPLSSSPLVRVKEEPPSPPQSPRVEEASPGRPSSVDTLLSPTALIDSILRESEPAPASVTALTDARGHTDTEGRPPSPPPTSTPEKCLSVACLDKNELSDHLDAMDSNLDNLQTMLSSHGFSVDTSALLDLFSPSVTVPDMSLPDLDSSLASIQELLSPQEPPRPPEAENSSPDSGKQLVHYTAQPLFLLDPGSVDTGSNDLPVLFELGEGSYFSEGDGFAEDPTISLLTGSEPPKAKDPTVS
The target in experiment [4] is T2, SPIC (Homo sapiens, UniProt Q8N5J4 1-248).
T2 sequence: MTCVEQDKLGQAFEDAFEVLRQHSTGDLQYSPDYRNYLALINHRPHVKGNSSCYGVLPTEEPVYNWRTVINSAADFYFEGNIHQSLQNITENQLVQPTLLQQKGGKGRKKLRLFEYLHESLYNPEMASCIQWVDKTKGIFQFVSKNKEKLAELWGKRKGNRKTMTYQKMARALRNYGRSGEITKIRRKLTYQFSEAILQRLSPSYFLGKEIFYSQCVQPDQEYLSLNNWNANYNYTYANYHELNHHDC
To be noted: protein: recombinant; tags: N-terminal GST; dsDNA, one strand shown. In a few lines:
as §1

The target in experiment [5] is ELF4 (Homo sapiens, UniProt Q99607 1-663). Particulars: protein: recombinant; tags: N-terminal GST; dsDNA, one strand shown. The method in brief: as §1
Sequence of ELF4 (Q99607 whole entry): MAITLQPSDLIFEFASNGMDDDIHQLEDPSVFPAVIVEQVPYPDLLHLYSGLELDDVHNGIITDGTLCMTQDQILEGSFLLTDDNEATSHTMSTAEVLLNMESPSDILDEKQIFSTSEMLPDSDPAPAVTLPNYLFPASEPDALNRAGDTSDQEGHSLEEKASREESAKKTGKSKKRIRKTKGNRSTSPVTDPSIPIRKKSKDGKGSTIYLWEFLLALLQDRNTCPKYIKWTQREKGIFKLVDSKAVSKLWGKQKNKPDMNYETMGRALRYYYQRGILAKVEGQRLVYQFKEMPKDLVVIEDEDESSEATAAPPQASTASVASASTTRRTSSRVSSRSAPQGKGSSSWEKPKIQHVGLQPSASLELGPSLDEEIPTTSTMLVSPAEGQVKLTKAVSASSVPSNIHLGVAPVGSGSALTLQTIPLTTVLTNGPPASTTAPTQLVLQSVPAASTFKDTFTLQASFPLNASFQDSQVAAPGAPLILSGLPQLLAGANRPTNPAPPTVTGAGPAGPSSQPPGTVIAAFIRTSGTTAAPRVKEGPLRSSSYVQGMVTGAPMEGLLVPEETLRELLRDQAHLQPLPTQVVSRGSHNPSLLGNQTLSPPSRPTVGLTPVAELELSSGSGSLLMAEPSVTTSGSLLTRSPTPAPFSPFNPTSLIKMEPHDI
Experiment [6] has as its target T3, ELK4 (Homo sapiens, UniProt P28324-2 1-405).
T3 sequence: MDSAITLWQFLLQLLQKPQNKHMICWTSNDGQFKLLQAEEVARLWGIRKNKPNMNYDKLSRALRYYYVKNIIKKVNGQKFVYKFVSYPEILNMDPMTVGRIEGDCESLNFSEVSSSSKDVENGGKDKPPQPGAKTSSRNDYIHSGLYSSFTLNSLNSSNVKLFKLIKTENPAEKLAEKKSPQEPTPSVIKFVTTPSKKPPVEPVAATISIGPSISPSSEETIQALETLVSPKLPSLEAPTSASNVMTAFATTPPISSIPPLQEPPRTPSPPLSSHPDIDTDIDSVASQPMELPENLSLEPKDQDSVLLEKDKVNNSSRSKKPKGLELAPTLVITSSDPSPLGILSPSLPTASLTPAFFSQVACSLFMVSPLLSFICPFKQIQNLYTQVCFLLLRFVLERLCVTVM
To be noted: protein: recombinant; tags: N-terminal GST; dsDNA, one strand shown. In a few lines: as §1

Experiment [7] deals with T4, ETV2 (Homo sapiens, UniProt O00321 1-342).
T4 sequence: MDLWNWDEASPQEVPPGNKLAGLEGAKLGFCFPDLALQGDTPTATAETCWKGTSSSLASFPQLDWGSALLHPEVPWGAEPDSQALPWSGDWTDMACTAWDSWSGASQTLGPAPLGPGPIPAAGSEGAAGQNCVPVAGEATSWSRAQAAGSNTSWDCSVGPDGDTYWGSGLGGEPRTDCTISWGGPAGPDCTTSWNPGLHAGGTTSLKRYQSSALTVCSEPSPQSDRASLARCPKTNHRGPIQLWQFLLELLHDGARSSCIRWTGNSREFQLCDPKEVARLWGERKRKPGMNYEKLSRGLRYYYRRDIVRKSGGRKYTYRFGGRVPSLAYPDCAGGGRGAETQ
Particulars: protein: recombinant; tags: N-terminal GST; dsDNA, one strand shown. The method in brief:
as §1

The target in experiment [8] is T5, ELF3 (Homo sapiens, UniProt P78545 1-371).
T5 sequence: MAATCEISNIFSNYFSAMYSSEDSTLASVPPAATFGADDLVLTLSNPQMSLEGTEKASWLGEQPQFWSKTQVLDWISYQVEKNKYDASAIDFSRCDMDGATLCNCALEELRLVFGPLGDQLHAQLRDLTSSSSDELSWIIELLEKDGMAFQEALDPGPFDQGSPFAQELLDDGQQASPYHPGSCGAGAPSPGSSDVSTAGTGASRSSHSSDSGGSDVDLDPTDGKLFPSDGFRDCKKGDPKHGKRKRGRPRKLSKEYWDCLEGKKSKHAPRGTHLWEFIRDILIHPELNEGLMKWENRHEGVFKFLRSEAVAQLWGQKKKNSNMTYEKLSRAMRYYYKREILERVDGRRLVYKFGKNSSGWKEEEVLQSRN
To be noted: protein: recombinant; tags: N-terminal GST; dsDNA, one strand shown. In a few lines:
as §1

Experiment [9] concerns the target CRX (Homo sapiens, UniProt O43186 1-299). To be noted: protein: recombinant; tags: N-terminal GST; dsDNA, one strand shown. In a few lines:
as §1

In experiment [10] the target is ETV1 (Homo sapiens, UniProt P50549 1-477). To be noted: protein: recombinant; tags: N-terminal GST; dsDNA, one strand shown. The method in brief: as §1
Sequence of ETV1 (P50549 whole entry): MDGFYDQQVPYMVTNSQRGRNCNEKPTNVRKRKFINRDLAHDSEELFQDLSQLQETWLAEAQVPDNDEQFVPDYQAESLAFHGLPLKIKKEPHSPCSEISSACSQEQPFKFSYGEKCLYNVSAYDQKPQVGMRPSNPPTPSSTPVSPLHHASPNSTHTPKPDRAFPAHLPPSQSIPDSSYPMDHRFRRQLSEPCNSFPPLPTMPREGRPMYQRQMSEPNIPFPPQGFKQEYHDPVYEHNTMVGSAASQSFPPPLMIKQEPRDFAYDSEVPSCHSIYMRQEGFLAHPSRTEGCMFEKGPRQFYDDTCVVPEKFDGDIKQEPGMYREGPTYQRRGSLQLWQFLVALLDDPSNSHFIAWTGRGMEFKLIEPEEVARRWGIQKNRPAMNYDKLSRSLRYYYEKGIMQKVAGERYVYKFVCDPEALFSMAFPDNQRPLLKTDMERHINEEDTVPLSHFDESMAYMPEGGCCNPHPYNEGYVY
The target in experiment [11] is T6, ERF (Homo sapiens, UniProt P50548 1-548).
T6 sequence: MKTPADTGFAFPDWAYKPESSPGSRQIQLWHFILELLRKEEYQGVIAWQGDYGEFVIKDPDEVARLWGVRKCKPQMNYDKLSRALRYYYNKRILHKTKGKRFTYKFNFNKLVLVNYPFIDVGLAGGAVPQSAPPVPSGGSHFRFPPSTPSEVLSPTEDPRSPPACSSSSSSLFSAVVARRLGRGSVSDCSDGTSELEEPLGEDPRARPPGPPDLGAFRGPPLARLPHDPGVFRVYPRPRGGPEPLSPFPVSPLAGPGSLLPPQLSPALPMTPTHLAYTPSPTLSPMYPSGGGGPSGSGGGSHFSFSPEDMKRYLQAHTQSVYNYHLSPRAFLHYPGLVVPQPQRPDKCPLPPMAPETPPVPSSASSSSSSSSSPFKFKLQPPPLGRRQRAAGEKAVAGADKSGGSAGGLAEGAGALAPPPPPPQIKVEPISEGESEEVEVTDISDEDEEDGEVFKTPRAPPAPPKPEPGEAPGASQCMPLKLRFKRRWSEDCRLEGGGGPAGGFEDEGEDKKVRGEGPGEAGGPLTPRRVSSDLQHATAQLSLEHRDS
To be noted: protein: recombinant; tags: N-terminal GST; dsDNA, one strand shown. In a few lines:
as §1

The target of experiment [12] is T7, ETV3L (Homo sapiens, UniProt Q6ZN32 1-361).
T7 sequence: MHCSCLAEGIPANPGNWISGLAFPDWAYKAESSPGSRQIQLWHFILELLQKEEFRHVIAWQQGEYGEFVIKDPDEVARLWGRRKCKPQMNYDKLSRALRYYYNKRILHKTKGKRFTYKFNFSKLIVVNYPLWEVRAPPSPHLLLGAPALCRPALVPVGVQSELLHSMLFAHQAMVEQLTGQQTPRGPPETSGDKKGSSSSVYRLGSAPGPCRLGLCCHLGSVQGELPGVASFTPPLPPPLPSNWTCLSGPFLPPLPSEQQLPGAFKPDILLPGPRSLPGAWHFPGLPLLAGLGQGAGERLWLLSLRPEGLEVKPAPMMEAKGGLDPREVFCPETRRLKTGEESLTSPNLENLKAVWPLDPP
To be noted: protein: recombinant; tags: N-terminal GST; dsDNA, one strand shown. In a few lines: as §1

Experiment [13] has as its target T8, ETS2 (Homo sapiens, UniProt P15036 1-469).
T8 sequence: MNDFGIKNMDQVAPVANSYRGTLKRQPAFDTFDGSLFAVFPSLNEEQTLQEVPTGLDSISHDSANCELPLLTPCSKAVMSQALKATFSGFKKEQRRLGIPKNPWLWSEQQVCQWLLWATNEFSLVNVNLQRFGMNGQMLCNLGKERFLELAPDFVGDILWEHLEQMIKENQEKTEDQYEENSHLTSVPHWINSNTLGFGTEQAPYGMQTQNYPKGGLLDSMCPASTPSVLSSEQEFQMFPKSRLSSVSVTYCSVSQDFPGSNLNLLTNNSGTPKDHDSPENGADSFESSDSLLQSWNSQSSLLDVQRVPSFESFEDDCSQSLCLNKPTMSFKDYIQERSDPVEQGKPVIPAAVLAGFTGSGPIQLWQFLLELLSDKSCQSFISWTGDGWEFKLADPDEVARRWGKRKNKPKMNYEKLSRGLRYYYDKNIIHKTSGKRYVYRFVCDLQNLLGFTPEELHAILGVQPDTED
To be noted: protein: recombinant; tags: N-terminal GST; dsDNA, one strand shown. In a few lines:
as §1

The target in experiment [14] is T9, SPDEF (Homo sapiens, UniProt O95238 1-335).
T9 sequence: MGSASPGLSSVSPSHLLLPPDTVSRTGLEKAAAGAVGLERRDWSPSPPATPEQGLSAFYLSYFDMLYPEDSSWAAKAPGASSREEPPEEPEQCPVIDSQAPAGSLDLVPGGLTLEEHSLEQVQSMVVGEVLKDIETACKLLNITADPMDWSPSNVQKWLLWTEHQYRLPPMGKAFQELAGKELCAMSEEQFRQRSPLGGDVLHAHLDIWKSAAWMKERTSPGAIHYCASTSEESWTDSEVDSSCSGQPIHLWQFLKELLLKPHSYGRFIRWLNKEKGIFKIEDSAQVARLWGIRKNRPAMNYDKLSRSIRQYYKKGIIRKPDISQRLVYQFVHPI
Particulars: protein: recombinant; tags: N-terminal GST; dsDNA, one strand shown. In a few lines: as §1

The target of experiment [15] is T10, ETV7 (Homo sapiens, UniProt Q9Y603 1-341).
T10 sequence: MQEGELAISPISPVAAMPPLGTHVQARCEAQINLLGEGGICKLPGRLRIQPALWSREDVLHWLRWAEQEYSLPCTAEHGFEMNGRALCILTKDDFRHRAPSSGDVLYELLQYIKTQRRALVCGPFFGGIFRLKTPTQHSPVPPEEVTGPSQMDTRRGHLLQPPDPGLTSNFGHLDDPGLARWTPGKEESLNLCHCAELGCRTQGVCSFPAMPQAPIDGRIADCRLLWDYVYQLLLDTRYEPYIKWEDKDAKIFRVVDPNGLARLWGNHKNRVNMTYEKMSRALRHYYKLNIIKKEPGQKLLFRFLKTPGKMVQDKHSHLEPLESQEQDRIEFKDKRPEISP
Particulars: protein: recombinant; tags: N-terminal GST; dsDNA, one strand shown. In a few lines:
as §1

The target in experiment [16] is T11, ELF5 (Homo sapiens, UniProt Q9UKW6-2 1-255).
T11 sequence: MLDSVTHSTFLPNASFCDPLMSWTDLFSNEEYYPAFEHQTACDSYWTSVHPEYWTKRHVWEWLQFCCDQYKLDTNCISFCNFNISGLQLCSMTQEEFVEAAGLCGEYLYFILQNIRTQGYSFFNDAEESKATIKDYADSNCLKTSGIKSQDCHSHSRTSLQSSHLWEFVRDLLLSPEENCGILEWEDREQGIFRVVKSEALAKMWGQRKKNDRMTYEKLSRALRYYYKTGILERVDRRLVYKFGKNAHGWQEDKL
To be noted: protein: recombinant; tags: N-terminal GST; dsDNA, one strand shown. The method in brief: as §1

Experiment [17] concerns the target T12, ETV3 (Homo sapiens, UniProt P41162-2 1-143).
T12 sequence: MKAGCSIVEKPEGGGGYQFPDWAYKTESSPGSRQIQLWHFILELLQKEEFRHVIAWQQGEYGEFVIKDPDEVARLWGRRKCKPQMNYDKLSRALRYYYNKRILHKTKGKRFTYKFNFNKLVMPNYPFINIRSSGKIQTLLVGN
Particulars: protein: recombinant; tags: N-terminal GST; dsDNA, one strand shown. The method in brief:
as §1

Experiment [18] addresses ETV6 (Homo sapiens, UniProt P41212 1-452). Particulars: protein: recombinant; tags: N-terminal GST; dsDNA, one strand shown. In a few lines: as §1

Sequence of ETV6 (P41212 whole entry): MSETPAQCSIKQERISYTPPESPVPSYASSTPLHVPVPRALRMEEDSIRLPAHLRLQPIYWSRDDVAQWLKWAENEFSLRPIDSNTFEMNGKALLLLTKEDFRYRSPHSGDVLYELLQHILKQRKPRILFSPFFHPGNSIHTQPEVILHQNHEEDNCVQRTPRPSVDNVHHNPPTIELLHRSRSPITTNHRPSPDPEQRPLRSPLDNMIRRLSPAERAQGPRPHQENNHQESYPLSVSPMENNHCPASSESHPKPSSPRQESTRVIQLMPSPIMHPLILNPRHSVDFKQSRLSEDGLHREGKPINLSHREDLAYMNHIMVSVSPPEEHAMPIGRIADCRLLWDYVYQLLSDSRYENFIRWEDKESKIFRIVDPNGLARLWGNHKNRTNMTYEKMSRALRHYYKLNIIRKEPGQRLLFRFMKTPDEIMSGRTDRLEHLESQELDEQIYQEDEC
Sequence of ETV5 (P41161 whole entry): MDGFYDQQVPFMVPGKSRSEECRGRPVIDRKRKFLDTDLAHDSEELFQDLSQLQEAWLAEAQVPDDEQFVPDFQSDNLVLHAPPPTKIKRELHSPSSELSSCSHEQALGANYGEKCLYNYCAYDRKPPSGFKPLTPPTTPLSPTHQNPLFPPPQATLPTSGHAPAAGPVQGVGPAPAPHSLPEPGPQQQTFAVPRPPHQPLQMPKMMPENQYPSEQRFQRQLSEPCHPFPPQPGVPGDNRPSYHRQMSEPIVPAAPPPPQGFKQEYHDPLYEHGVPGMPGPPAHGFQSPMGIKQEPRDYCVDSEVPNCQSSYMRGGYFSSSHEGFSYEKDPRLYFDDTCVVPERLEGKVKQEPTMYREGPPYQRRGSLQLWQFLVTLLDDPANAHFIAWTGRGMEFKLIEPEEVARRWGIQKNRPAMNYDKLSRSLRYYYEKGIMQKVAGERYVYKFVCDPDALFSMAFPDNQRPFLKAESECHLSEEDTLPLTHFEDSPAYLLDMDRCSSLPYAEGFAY
Sequence of CRX (O43186 whole entry): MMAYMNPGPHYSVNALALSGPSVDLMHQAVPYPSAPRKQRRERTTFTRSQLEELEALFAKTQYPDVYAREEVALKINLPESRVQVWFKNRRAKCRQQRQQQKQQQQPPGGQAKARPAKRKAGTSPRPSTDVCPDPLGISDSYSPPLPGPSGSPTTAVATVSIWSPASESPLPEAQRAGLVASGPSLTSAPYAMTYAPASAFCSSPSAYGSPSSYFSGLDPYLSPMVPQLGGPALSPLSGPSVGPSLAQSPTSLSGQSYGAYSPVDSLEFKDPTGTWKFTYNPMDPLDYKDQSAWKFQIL

For CTGCTA, the binding signal in experiment [1] was 1.47 fold enrichment (6-mer frequency, TF over GST control); in experiment [2], 1.56 fold enrichment (6-mer frequency, TF over GST control); in experiment [3], 1.37 fold enrichment (6-mer frequency, TF over GST control); in experiment [4] it was 1.5 fold enrichment (6-mer frequency, TF over GST control); in experiment [5], 1.42 fold enrichment (6-mer frequency, TF over GST control); in [6] it was 1.68 fold enrichment (6-mer frequency, TF over GST control). The binding signal in [7] was 1.49 fold enrichment (6-mer frequency, TF over GST control); in experiment [8], 1.67 fold enrichment (6-mer frequency, TF over GST control); in experiment [9], 1.36 fold enrichment (6-mer frequency, TF over GST control); in experiment [10], 1.64 fold enrichment (6-mer frequency, TF over GST control); in experiment [11] it was 1.49 fold enrichment (6-mer frequency, TF over GST control); in experiment [12] it was 1.38 fold enrichment (6-mer frequency, TF over GST control). In addition, the binding signal in [13] is 1.49 fold enrichment (6-mer frequency, TF over GST control); in experiment [14], 1.4 fold enrichment (6-mer frequency, TF over GST control); in experiment [15], 1.5 fold enrichment (6-mer frequency, TF over GST control); in experiment [16], 1.43 fold enrichment (6-mer frequency, TF over GST control); in [17], 1.39 fold enrichment (6-mer frequency, TF over GST control); in experiment [18], 1.39 fold enrichment (6-mer frequency, TF over GST control).
